Test results from PubChem BioAssay.
Values joined by “and” are separate entries in the source; they are usually repeats but may differ in a detail not shown here. Equal values may be shown once.

experiment: viability loss with induced miR-34 in A549 – imaging, A549 dox-inducible miR-34, nuclei and caspase counts, primary screen (AID 1347080); conditions: A549 miR-34 inducible, Hoechst nuclei count, 48 h; measured here: relative caspase fold change +Dox/-Dox; further: test concentration not given here

Row | SMILES | fold change
1 | N#CCNC(=O)c1ccc(-c2ccnc(Nc3ccc(N4CCOCC4)cc3)n2)cc1 | 0.89
2 | COc1ccc2c(c1)CC[C@@H]1[C@@H]2CC[C@]2(C)[C@@H](NCCCCCCN3C(=O)C=CC3=O)CC[C@@H]12 | 1.05 and 1.65
3 | CC1(C)CCC2=C(O1)c1ccccc1C(=O)C2=O | 0.218 and 1.14 and 0.258
4 | Cc1ncc(-c2ccnc(Nc3ccc(S(C)(=O)=O)cc3)n2)n1C(C)C | 1.12
5 | Nc1nc(Nc2ccc(S(N)(=O)=O)cc2)nn1C(=O)c1c(F)cccc1F | 0.788
6 | O=C(Nc1ccccc1-c1cn2c(CN3CCNCC3)csc2n1)c1cnc2ccccc2n1 | 0.998
7 | CC(C)c1cc(C(C)C)c(CC(=O)NS(=O)(=O)Oc2c(C(C)C)cccc2C(C)C)c(C(C)C)c1 | 0.65
8 | CC1(C)CNc2cc(NC(=O)c3cccnc3NCc3ccncc3)ccc21 | 0.926
9 | COc1cc2nccc(Oc3ccc(NC(=O)Nc4cc(C)on4)c(Cl)c3)c2cc1OC | 0.722
10 | Cc1cc(Nc2cc(CN3CCOCC3)c3nc(C)c(Cc4ccc(Cl)cc4F)n3n2)n[nH]1 | 0.647
11 | N#Cc1c(NC(=O)c2cccc3ccccc23)sc2c1CCCC2 | 0.427
12 | COc1cccc2cc(-c3nc(C4CCC(C(=O)O)CC4)n4ncnc(N)c34)[nH]c12 (centres undefined) | 0.637
13 | COC(=O)c1ccc2c(C(=Nc3ccc(N(C)C(=O)CN4CCN(C)CC4)cc3)c3ccccc3)c(O)[nH]c2c1 | 1.19
14 | Cc1ccc(F)c(NC(=O)Nc2ccc(-c3cccc4[nH]nc(N)c34)cc2)c1 | 0.989
